Source: PubChem BioAssay
Sampled rows, rich in hits. Any-hit rate of the full collection: about 1.7%.
SUMO1-SIM PPI – modulators of SUMO1 protein-protein interactions, primary screen, biochemical, uHTS. Small ubiquitin-related modifier 1 (Homo sapiens), P63165. SUMO1 binding to a labelled peptide, TR-FRET, 1 h. inhibition, % at 20 µM. 360,000 compounds, 0.33% hits. AID 602429, 2012; in the data active means inhibition above about 37%
ATG4B inh – ATG4B protease inhibitors, primary screen, biochemical, fluorescence, uHTS. Cysteine protease ATG4B (Homo sapiens), Q9Y4P1. ATG4B cleavage of LC3-PLA2, NBD-HPC fluorescence, 1 h. inhibition, % at 8.33 µM. 340,000 compounds, 0.51% hits. AID 504462, 2011; in the data active means inhibition above about 40%
Rin1 Abl inh – inhibitors of Rin1-Abl protein binding, primary screen, biochemical, TR-FRET; Tyrosine-protein kinase ABL1 (Homo sapiens) + Ras and Rab interactor 1 (Homo sapiens), …; inhibition, % at 7.35 µM; 360,000 compounds, 0.4% hits; AID 588664, 2011; in the data active means inhibition above about 5%, passing the limit was not always enough
Neddyl block – inhibitors of cullin neddylation, primary screen, biochemical, TR-FRET, uHTS, NAE and Ubc12. NEDD8-conjugating enzyme Ubc12 (Homo sapiens) + NEDD8-activating enzyme E1 regulatory …. inhibition, % at 25 µM. 360,000 compounds, 0.58% hits. AID 651699, 2012; in the data active means inhibition above about 36%
Rin1-Abl confirm – Rin1-Abl binding inhibitor retest, confirmation, biochemical, TR-FRET; shares compounds with Rin1 Abl inh; purified proteins; inhibition, % at 7.35 µM; 1,300 compounds, 49% hits; AID 602124, 2011
GFP quencher – GFP fluorescence inhibitors and quenchers, artefact control for Rin1-Abl interaction inhibitor project, biochemical. shares compounds with Rin1 Abl inh. inhibitors/quenchers counterscreen. inhibition, % at 6.75 µM. 1,300 compounds, 8.5% hits;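 further: ABL1-eGFP fusion protein alone without its partner RIN1-SBP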
GFP quench DR – GFP fluorescence inhibitors and quenchers, dose response, artefact control for Rin1-Abl interaction inhibitor project, biochemical; AID 602182, 2012; IC50, µM; GFP fluorescence interference/quenching counterscreen; 230 tested, under 10 active; shares compounds with Rin1 Abl inh; call rule not given here;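 further: ABL1-eGFP fusion protein alone without its RIN1 binding partner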
Of the large screens only hits and unclear results are named; the others gave an inactive call (follow-up assays come after a bar, where shown). Unless noted, no stated cut-off is given here; in the data, active means inhibition above about 6.5%; inactive means the rest.

CCN(CC)c1ccc(S(=O)(=O)N2CCOCC2)cc1NC(=O)C1CC1	Rin1 Abl inh 9.4 | Rin1-Abl confirm inactive | GFP quencher inactive
COc1cc2c(C(=O)N3CCN(c4cccc(Cl)c4)CC3)cn(C)c(=O)c2cc1OC	Rin1 Abl inh 17 | Rin1-Abl confirm 32 | GFP quencher inactive | GFP quench DR inactive
Cc1ccc(-n2nc3c(N4CCC(C(=O)N5CCN(C)CC5)CC4)nnc(C)c3c2C)cc1	none
COc1ccc(S(=O)(=O)NCCOc2cccc3cccnc23)cc1OC	none
O=C(Nc1ccn(CCCN2CCC(N3CCOCC3)CC2)c(=O)n1)OCc1ccccc1	Rin1 Abl inh 11 (no result: ATG4B inh) | Rin1-Abl confirm 6.9 | GFP quencher inactive
Cc1ccc(Oc2nnc(-c3cccs3)c3ccccc23)cc1C	Rin1 Abl inh 6.0 | Rin1-Abl confirm inactive | GFP quencher inactive
CCOC(=O)C1=CCN(S(=O)(=O)c2ccccc2C)C1c1cccc(Br)c1 (centres undefined)	none (no result: ATG4B inh)
CCOC(=O)c1cc(N2CCCCC2)nc2ccccc12	none (not shown: Neddyl block)
Oc1ccc(Br)cc1-c1cc(-c2ccccc2Cl)[nH]n1	none
CC(C)N1CC(O)=C(c2nc3ccccc3[nH]2)C1=N	none
Oc1ccc(/C=N/N=C(c2ccccc2)c2ccccc2)c(O)c1O	Rin1 Abl inh 21.4 | Rin1-Abl confirm 40.8 | GFP quencher 15.6
CCN1CCN(C(=O)C(NS(=O)(=O)c2ccc3nc(C)sc3c2)C(C)C)CC1 (centres undefined)	Rin1 Abl inh 8.1 | Rin1-Abl confirm inactive | GFP quencher inactive
COc1ccc(CNC(=O)COC(=O)c2ccc(OCc3c(C)noc3C)cc2)cc1OC	none
NC(N)=NC(N)=Nc1cccc2ccccc12	none
S=C(Nc1ccccc1Cl)NC1CCN(Cc2ccccc2)CC1	none
Oc1c(CN2CCOCC2)cc(COCc2ccccc2)c2cccnc12	Rin1 Abl inh 10.8 | Rin1-Abl confirm inactive | GFP quencher inactive
CN(Cc1ccccc1)C(=O)c1ccc(NC(=O)Cc2ccc(NC(=O)C3CCN(C(=O)C4CCCC4)CC3)cc2)cc1	Rin1 Abl inh 13.8 | Rin1-Abl confirm 18.9 | GFP quencher inactive | GFP quench DR inactive
Cc1cc(C)c(CN2CCN(CCCn3ccc(NC(=O)OCc4ccccc4)nc3=O)CC2)c(C)c1	Rin1 Abl inh 7.9 | Rin1-Abl confirm 8.0 | GFP quencher inactive
CC(C)N1CCC(C)(C(=O)Nc2cc(-c3ccccc3)nn2C)C1 (centres undefined)	none (no result: ATG4B inh)
CC(C)CC1NC(=O)N(CC(=O)Nc2ccc(OC(F)F)cc2)C1=O (centres undefined)	none
COc1ccc(Cl)cc1NC(=O)/C=C\C(=O)O	Rin1 Abl inh 5.4 | Rin1-Abl confirm inactive | GFP quencher inactive
O=C1N(c2ccc(Cl)cc2)C(c2ccccc2)N2CCCN12 (centres undefined)	Rin1 Abl inh 8.3 | Rin1-Abl confirm 11.6 | GFP quencher inactive
CN(C(=O)c1ccc(NC(=O)Cc2cccc(NC(=O)C3CCN(C(=O)C4CCCCC4)CC3)c2)cc1)C1CC1	Rin1 Abl inh 13.7 | Rin1-Abl confirm 25.6 | GFP quencher inactive | GFP quench DR inactive
O=C(c1ccc(OC2CCN(C/C=C/c3ccccc3)CC2)cc1)N1CCCCC1	Rin1 Abl inh 6.3 | Rin1-Abl confirm inactive | GFP quencher inactive
O=C(NC(NC(=S)Nc1ccccc1C(=O)O)C(Cl)(Cl)Cl)c1ccco1 (centres undefined)	Rin1 Abl inh 7.0 (not shown: Neddyl block) | Rin1-Abl confirm inactive | GFP quencher inactive
Cc1ccc(NS(=O)(=O)c2cc(OCC(N)=O)c(C)cc2Cl)cc1C	Rin1 Abl inh 12.2 | Rin1-Abl confirm inactive | GFP quencher inactive
CC(=O)Nc1ccc(/C=N/NC(=O)c2cc(-c3ccco3)nc3ccccc23)cc1	none
COc1ccccc1N1CCN(S(=O)(=O)CCNC(=O)CC2CCCC2)CC1	none (no result: ATG4B inh)
